Test systems include HCT-15 colon; HT29 colon; SNB-19 CNS; U251 CNS; PC-3 prostate; UACC-62 melanoma; LOX IMVI melanoma; SK-MEL-28 melanoma; SK-MEL-5 melanoma; SNB-75 CNS.
Test in all cases: NCI-60 one-dose screen, 48 h (100 = growth as untreated, 0 = no growth, -100 = all killed)
What all share (details): 10 µM unless noted

Compounds without any hit were thinned out: in the full panel of roughly 83,000, 20% have a hit.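 Treatment: one concentration, 48 hours, 96-well format. Scoring: percent growth, with anything below 10 considered active.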 Values without a mark were called inactive. The source made the active and inactive calls.

With `Fc1cc2c(cc1Cl)N(c1ncnc3ccc(-c4cnc5cnccn45)cc13)CC2`, the growth is 99.1% with HCT-15 colon; 87.9% in the test with HT29 colon; 86.2% in the test with SNB-19 CNS; 91.1% in the test with U251 CNS; 81.9% with PC-3 prostate; 80.5% with UACC-62 melanoma. For the same molecule, the growth with LOX IMVI melanoma is 91%; with SK-MEL-28 melanoma, 97.1%.

As for `N#CC1=C(N)Oc2c(sc3c(Br)cccc23)C1c1ccc([N+](=O)[O-])cc1` (stereo unspecified), the growth with HCT-15 colon was 7.43% (active); in the test with HT29 colon, 2.5% (active); in the test with SNB-19 CNS it was 30.8%; in the test with U251 CNS it was 14.6%; in the test with PC-3 prostate, 13.6%; with SK-MEL-5 melanoma, 0.865% (active). Besides, the results for the growth in the test with UACC-62 melanoma, in the test with LOX IMVI melanoma and in the test with SK-MEL-28 melanoma were 15.2%, -11.3% (active) and 61.4%, respectively.

On to `CCCCCCn1c(-c2ccc(C(=O)O/N=C(\N)c3ccc4c(c3)OCO4)cc2)nc(-c2ccccc2)c1-c1ccccc1`, for which the growth with HCT-15 colon was 7.82% (active); in the test on HT29 colon, 36.3%; in the test with SNB-19 CNS it was 55.3%; with U251 CNS, 8.25% (active); in the test with PC-3 prostate, 23.2%; with SK-MEL-5 melanoma, 62%. Further, the figures for the growth in the test with UACC-62 melanoma, in the test on LOX IMVI melanoma and with SK-MEL-28 melanoma were 48.1%, -95.1% (active) and 59.1%, respectively.

For `CC(=O)CC(c1cccs1)c1c(-c2ccccc2)[nH]c2ccccc12` (stereo unspecified), the growth with HCT-15 colon was 80.7%; in the test on SNB-75 CNS, 40.7%; in the test on SNB-19 CNS it was 96%; in the test with U251 CNS, 93.8%; in the test with PC-3 prostate, 77.3%; in the test with SK-MEL-5 melanoma, 95.3%. The growth is 77.9% in the test on UACC-62 melanoma, 81.7% in the test with LOX IMVI melanoma and 102% in the test on SK-MEL-28 melanoma.

Consider `C#C[C@]1(O)CC[C@H]2[C@@H]3CC=C4c5sc(Nc6cc(F)ccc6F)nc5CC[C@]4(C)[C@H]3CC[C@@]21C`, for which the growth in the test on HCT-15 colon was -28.4% (active); in the test on SNB-75 CNS it was -28.6% (active); with SNB-19 CNS, 6.38% (active); with U251 CNS, -15.2% (active); with PC-3 prostate, -8.02% (active); in the test with SK-MEL-5 melanoma, 13.2%. Further, the growth in the test with UACC-62 melanoma is -36.2% (active); with LOX IMVI melanoma, -77.7% (active); with SK-MEL-28 melanoma, -44.9% (active).

Regarding `COc1ccc(C(=O)n2nc(-c3ccccc3)nc2N)cc1OC`, the growth in the test on HCT-15 colon is 96.8%; in the test on SNB-75 CNS it was 81.1%; with SNB-19 CNS, 95.7%; in the test with U251 CNS, 90.4%; in the test with PC-3 prostate, 87.9%; in the test with SK-MEL-5 melanoma it was 93.3%. In addition, the growth in the test on UACC-62 melanoma is 86.7%; in the test with LOX IMVI melanoma, 91.7%; in the test on SK-MEL-28 melanoma, 107%.

Regarding `NC1CCN(c2nc(Nc3cccc(C(F)(F)F)c3)c3c(=O)[nH]ccc3n2)CC1`, the growth is -16.3% (active) in the test on HT29 colon; -76.8% (active) in the test with SNB-75 CNS; -14.3% (active) with SNB-19 CNS; -82.1% (active) in the test on U251 CNS; 19.3% with PC-3 prostate; -96.2% (active) in the test on SK-MEL-5 melanoma. Besides, the growth in the test with UACC-62 melanoma is -80.4% (active); with LOX IMVI melanoma it was -94.2% (active); in the test with SK-MEL-28 melanoma, -85.4% (active).

As to `N#Cc1c(-c2ccc(Cl)cc2)nc2c(c(-c3ccccc3)nn2-c2ccccc2)c1-c1ccc(O)cc1`, the growth in the test on HCT-15 colon was 27.2%; in the test on SNB-19 CNS, 65%; with U251 CNS, 34%; in the test on PC-3 prostate, 12%; in the test on SK-MEL-5 melanoma, 56.3%; with UACC-62 melanoma, 53.6%. Besides, the growth is 26.5% in the test on LOX IMVI melanoma and 56.4% with SK-MEL-28 melanoma.

Take `Cn1cc(-c2ccc3cc(-c4ccc(CC(=O)Nc5cc(C(C)(C)C)nn5C)cc4)cnc3c2)cn1`: the growth is 5.84% (active) in the test on HCT-15 colon; 3.79% (active) in the test with SNB-75 CNS; 20.1% with U251 CNS; 3.81% (active) in the test with PC-3 prostate; -35.4% (active) in the test with SK-MEL-5 melanoma; -16.6% (active) in the test on UACC-62 melanoma. For the same molecule, the growth in the test with LOX IMVI melanoma was 14.1%; with SK-MEL-28 melanoma, 16.7%.

Regarding `Cc1ccc(S(=O)(=O)N/N=C/C2(c3ccccc3)CC2)cc1`, the growth is 115% with HCT-15 colon; 88.2% with SNB-75 CNS; 99.3% in the test with SNB-19 CNS; 103% in the test on U251 CNS; 93.7% with PC-3 prostate; 105% in the test with SK-MEL-5 melanoma. In addition, the growth in the test on UACC-62 melanoma is 102%; in the test with LOX IMVI melanoma, 96.9%; with SK-MEL-28 melanoma it was 106%.

For the molecule `NC(=O)C1(Nc2ccc(Br)cc2)CCCC1`, the growth is 107% with HCT-15 colon; 93.2% in the test with SNB-75 CNS; 105% in the test on SNB-19 CNS; 97.5% in the test with U251 CNS; 94.3% in the test on PC-3 prostate; 103% in the test with SK-MEL-5 melanoma. Besides, the growth with UACC-62 melanoma is 96.4%; in the test on LOX IMVI melanoma, 103%; in the test on SK-MEL-28 melanoma it was 106%.

As for `COc1cc(C(=O)c2cc(C)c3[nH]c4ccc(O)cc4c3c2C)cc(OC)c1OC`, the growth in the test with HCT-15 colon was 8.88% (active); with SNB-75 CNS, 37.3%; in the test on SNB-19 CNS, 54.1%; in the test on U251 CNS it was 11.5%; with PC-3 prostate, 24.9%; in the test on SK-MEL-5 melanoma it was -49.4% (active). The values for the growth with UACC-62 melanoma, in the test on LOX IMVI melanoma and in the test on SK-MEL-28 melanoma were 59.8%, 13% and 55.7%, respectively.

In the case of `CCOC(=O)c1nc(Nc2ccc(C(C)=O)cc2)sc1C`, the growth with HCT-15 colon is 96.8%; in the test with SNB-75 CNS it was 89.7%; in the test on SNB-19 CNS, 95.9%; in the test on PC-3 prostate, 99.5%; in the test on SK-MEL-5 melanoma it was 100%; in the test on UACC-62 melanoma, 95.1%. The growth with LOX IMVI melanoma was 99.9%; with SK-MEL-28 melanoma it was 102%.

With `O=C(N/N=C/[C@@H](O)[C@H](O)[C@H](O)CO)c1ccc(NC(=O)c2cccnc2)cc1`, the growth in the test with HCT-15 colon was 103%; in the test with SNB-75 CNS, 90.3%; in the test with SNB-19 CNS it was 98.7%; in the test on U251 CNS, 101%; in the test on PC-3 prostate, 101%; with SK-MEL-5 melanoma it was 106%. The growth in the test with UACC-62 melanoma was 99.5%; in the test with LOX IMVI melanoma it was 101%; in the test with SK-MEL-28 melanoma it was 103%.

As to `Cc1ccc(C(=O)N/N=C/c2cccc([N+](=O)[O-])c2)cn1`, the growth with HCT-15 colon was 109%; in the test on SNB-75 CNS, 94.2%; in the test with SNB-19 CNS it was 98.5%; in the test on U251 CNS, 107%; in the test with PC-3 prostate, 95.4%; in the test on SK-MEL-5 melanoma it was 98.9%. Also, the growth with UACC-62 melanoma was 98.1%; in the test with LOX IMVI melanoma it was 105%; in the test on SK-MEL-28 melanoma, 103%.

The values above are taken from PubChem BioAssay (NCI).
